# Inconclusive results are not listed. Active and inactive are the calls of the source. How the source made its calls, unless noted: active means hit-call score of the fitted dose curve at least 0.9, where 1 is the maximum; inactive means score below 0.9.
# Experiment: CCTE_Harrill_HTTr_Apoptosis_MCF7: CCTE's 6-hour Apoptosis Assessment for the High-Throughput Transcriptomics (HTTr) Platform, in MCF-7 cells cultured in DMEM + 10% fetal bovine serum, Harrill Lab (AID 2284011)
# Procedure, shortened: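 MCF-7 (DMEM + 10% FBS), 384-well; 8-pt dilution series, 6 h chemical exposure; caspase-3/7 activation via CellEvent Caspase 3/7 Green, HCI; bidirectional fit vs DMSO.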
SMILES,outcome,AC50
OCC(CO)n1cnc(-c2ccc(F)cc2)c1-c1ccnc(Oc2ccccc2)n1,inactive,–
Cc1c(C)c2c(c(C)c1O)CCC(C)(COc1ccc(CC3SC(=O)NC3=O)cc1)O2 (stereo not drawn),inactive,–
CC(C)COC(=O)CCCCC(=O)OCC(C)C,inactive,–
COC(=O)CCC(=O)OC,inactive,–
NC(=Nc1ccccc1)Nc1ccccc1,inactive,–
S=c1[nH]c2ccccc2s1,inactive,–
CC(C)OC(=O)C(C)(C)Oc1ccc(C(=O)c2ccc(Cl)cc2)cc1,inactive,–
CN(C)C(=O)NC1(c2ccccc2)CCN(CCC[C@]2(c3ccc(Cl)c(Cl)c3)CCCN(C(=O)c3ccccc3)C2)CC1,inactive,–
CSc1ccc(Oc2ccc(S(N)(=O)=O)cc2CN(C)C)cc1C,inactive,–
CCCCCCC(CCCCCCCCCCC(=O)OCC(COC(C)=O)OC(C)=O)OC(C)=O (stereo not drawn),inactive,–
CC1(C)C(=O)NC(=O)N1CO,inactive,–
CCCCCCCC(=O)OC,inactive,–
NC1CCCCC1,inactive,–
O=C1CCCCC1,inactive,–
CN(C)CCCN(C)CCCN(C)C,inactive,–
Cc1cc(Cc2ccc(N)c(C)c2)ccc1N,inactive,–
O=[Si]=O,inactive,–
CC1=C(C)S(=O)(=O)CCS1(=O)=O,inactive,–
CCN(CC)CCOc1ccc(C(=C(Cl)c2ccccc2)c2ccccc2)cc1,inactive,–
O=C(O)c1[nH]n(-c2ccc(S(=O)(=O)O)cc2)c(=O)c1N=Nc1ccc(S(=O)(=O)O)cc1,inactive,–
COc1ccc(OC(F)(F)F)cc1CN[C@H]1CCCN[C@H]1c1ccccc1,inactive,–
O=C(O)CN(CC(=O)O)CC(=O)O,inactive,–
Cc1ccc(C(C)(C)C)c(O)c1,inactive,–
O=C(O)CC(O)(CC(=O)O)C(=O)O,inactive,–
CN(C)CCCN1c2ccccc2Sc2ccc(Cl)cc21,–,50 µM (active)
CCc1cc(C2=C(C(=O)O)N(c3ccccc3C(F)(F)F)S(=O)(=O)c3ccccc32)cc2c1OCO2,inactive,–
CCCCC(CC)COP(=O)(OCC(CC)CCCC)OCC(CC)CCCC (stereo not drawn),inactive,–

# Experiment: CCTE_Harrill_HTTr_CellCount_MCF7: CCTE's Cell Proliferation Assessment for the High-Throughput Transcriptomics (HTTr) Platform, Harrill Lab (AID 2284012; active means hit-call score of the fitted dose curve at least 0.9, where 1 is the maximum;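 further: count of Hoechst-stained nuclei per well by high-content imaging in MCF-7 cells; cells exposed to compound for six hours; intended direction is loss of nuclei count meaning fewer cells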)
# Procedure, shortened: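 Nuclei counting (Hoechst, high content imaging) in MCF-7 after a 6 h treatment at eight concentrations. Activity fitted bidirectionally, DMSO as negative control.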
row,SMILES,outcome
1,COC(=O)CCC(=O)OC,inactive
2,S=c1[nH]c2ccccc2s1,inactive
3,CC(C)OC(=O)C(C)(C)Oc1ccc(C(=O)c2ccc(Cl)cc2)cc1,inactive
4,CSc1ccc(Oc2ccc(S(N)(=O)=O)cc2CN(C)C)cc1C,inactive
5,NC1CCCCC1,inactive
6,O=C1CCCCC1,inactive
7,CN(C)CCCN(C)CCCN(C)C,inactive
8,CC1=C(C)S(=O)(=O)CCS1(=O)=O,inactive
9,Cc1ccc(C(C)(C)C)c(O)c1,inactive
10,CN(C)CCCN1c2ccccc2Sc2ccc(Cl)cc21,inactive
11,CCc1cc(C2=C(C(=O)O)N(c3ccccc3C(F)(F)F)S(=O)(=O)c3ccccc32)cc2c1OCO2,inactive

# Experiment: CCTE_Shafer_MEA_acute_burst_number: CCTE's Neural Acute Assay for Single-Electrode Bursts, Shafer Lab (AID 2284013)
# Procedure, shortened: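 Spontaneous network activity of primary rat cortical neurons was recorded extracellularly on microelectrode arrays at 37 C, with 40-min periods before and during exposure to 0.03-40 uM compound on DIV 13 or 15.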
SMILES,outcome,AC50
OCC(CO)n1cnc(-c2ccc(F)cc2)c1-c1ccnc(Oc2ccccc2)n1,inactive,–
Cc1c(C)c2c(c(C)c1O)CCC(C)(COc1ccc(CC3SC(=O)NC3=O)cc1)O2 (stereo not drawn),inactive,–
CC(C)COC(=O)CCCCC(=O)OCC(C)C,inactive,–
NC(=Nc1ccccc1)Nc1ccccc1,–,1.53 µM (active)
CN(C)C(=O)NC1(c2ccccc2)CCN(CCC[C@]2(c3ccc(Cl)c(Cl)c3)CCCN(C(=O)c3ccccc3)C2)CC1,inactive,–
CSc1ccc(Oc2ccc(S(N)(=O)=O)cc2CN(C)C)cc1C,inactive,–
Cc1cc(Cc2ccc(N)c(C)c2)ccc1N,inactive,–
CC1=C(C)S(=O)(=O)CCS1(=O)=O,inactive,–
CCN(CC)CCOc1ccc(C(=C(Cl)c2ccccc2)c2ccccc2)cc1,–,2.68 µM (active)
COc1ccc(OC(F)(F)F)cc1CN[C@H]1CCCN[C@H]1c1ccccc1,–,1.89 µM (active)
O=C(O)CN(CC(=O)O)CC(=O)O,inactive,–
Cc1ccc(C(C)(C)C)c(O)c1,inactive,–
CN(C)CCCN1c2ccccc2Sc2ccc(Cl)cc21,inactive,–
CCc1cc(C2=C(C(=O)O)N(c3ccccc3C(F)(F)F)S(=O)(=O)c3ccccc32)cc2c1OCO2,inactive,–
CCCCC(CC)COP(=O)(OCC(CC)CCCC)OCC(CC)CCCC (stereo not drawn),inactive,–

# Experiment: CCTE_Shafer_MEA_acute_burst_duration_mean: CCTE's Neural Acute Assay for Mean Burst Duration, Shafer Lab (AID 2284014);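 further: hits are decreases in mean burst duration relative to DMSO controls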
# Procedure, shortened: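 Read-out is the per-well percent change in mean burst duration (first to last spike within a single-electrode burst) between 40-min recordings before and after compound. Cultures were primary rat cortical neurons on MEAs, dosed at 0.03-40 uM on DIV 13 or 15.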
SMILES,outcome,AC50
OCC(CO)n1cnc(-c2ccc(F)cc2)c1-c1ccnc(Oc2ccccc2)n1,inactive,–
Cc1c(C)c2c(c(C)c1O)CCC(C)(COc1ccc(CC3SC(=O)NC3=O)cc1)O2 (stereo not drawn),inactive,–
CC(C)COC(=O)CCCCC(=O)OCC(C)C,inactive,–
NC(=Nc1ccccc1)Nc1ccccc1,inactive,–
CN(C)C(=O)NC1(c2ccccc2)CCN(CCC[C@]2(c3ccc(Cl)c(Cl)c3)CCCN(C(=O)c3ccccc3)C2)CC1,–,1.07 µM (active)
CSc1ccc(Oc2ccc(S(N)(=O)=O)cc2CN(C)C)cc1C,inactive,–
Cc1cc(Cc2ccc(N)c(C)c2)ccc1N,inactive,–
CC1=C(C)S(=O)(=O)CCS1(=O)=O,inactive,–
CCN(CC)CCOc1ccc(C(=C(Cl)c2ccccc2)c2ccccc2)cc1,inactive,–
COc1ccc(OC(F)(F)F)cc1CN[C@H]1CCCN[C@H]1c1ccccc1,inactive,–
O=C(O)CN(CC(=O)O)CC(=O)O,inactive,–
Cc1ccc(C(C)(C)C)c(O)c1,inactive,–
CN(C)CCCN1c2ccccc2Sc2ccc(Cl)cc21,inactive,–
CCc1cc(C2=C(C(=O)O)N(c3ccccc3C(F)(F)F)S(=O)(=O)c3ccccc32)cc2c1OCO2,inactive,–
CCCCC(CC)COP(=O)(OCC(CC)CCCC)OCC(CC)CCCC (stereo not drawn),inactive,–

# Source: PubChem BioAssay (EPA / NIEHS)
